Hits are enriched below; roughly 11% of the tested compounds scored in any of these assays.
L3MBTL1 block – blocks human L3MBTL1. AlphaScreen L3MBTL1–H3K9me1 peptide binding. Potency, µM (titrated, usually from 57.1 µM), for the others: at the highest dose activity, negative = inhibition, actives largely listed as inhibitors. actives 0.66% (n = 230,000); further: on the % scale 0 is the no-effect control and ±100 the full control effect; nearly all actives have a fitted effect of over 60% in size
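AlphaScreen proximity signal between nickel-chelate acceptor and streptavidin donor beads (final 10 ug/mL) reports binding of 50 nM L3MBTL1 to 75 nM biotin-H3 K9me1 peptide; complex incubated with compounds 30 min at room temperature; cefsulodin titration as control.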
G9a inh – inhibitors of human histone lysine methyltransferase G9a. G9a H3K9 monomethylation, AlphaScreen, 2 h. actives 8.8% (n = 350,000). Potency, µM (titrated, usually from 102 µM), inactives show at the top dose activity, negative = inhibition, most hits filed as inhibitors. AID 504332; further: on the % scale 0 is the no-effect control and ±100 the full control effect; nearly all actives have a fitted effect of over 75% in size
Target sequence (Q96KQ7 913-1193 limits assumed): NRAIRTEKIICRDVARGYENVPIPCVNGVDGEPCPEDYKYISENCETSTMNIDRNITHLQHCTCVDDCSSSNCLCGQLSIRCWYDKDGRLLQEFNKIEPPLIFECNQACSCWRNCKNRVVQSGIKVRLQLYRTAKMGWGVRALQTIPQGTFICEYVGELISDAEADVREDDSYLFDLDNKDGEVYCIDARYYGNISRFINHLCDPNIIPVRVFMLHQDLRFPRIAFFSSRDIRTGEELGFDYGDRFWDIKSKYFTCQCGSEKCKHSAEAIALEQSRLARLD
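AlphaScreen read-out: biotin-H3K9 peptide (500 nM) methylation by 20 nM enzyme with 20 uM SAM, 2 h at room temperature after 15 min compound preincubation; anti-monomethyl H3K9 antibody plus donor/acceptor beads, 10 min dark.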
HP1b chromo inh – blocks HP1-beta chromodomain binding to methylated histone tails; P83916; actives 0.56% (n = 390,000); Potency, µM (series often up to 114 µM), for inactives: at the top dose activity change, negative = inhibition, hits mostly inhibitors; AlphaScreen HP1-beta / biotin-H3K9me3 peptide binding; AID 540317; further: nearly all actives have a fitted effect of over 70% in size
Target sequence (P83916 whole entry, looked up): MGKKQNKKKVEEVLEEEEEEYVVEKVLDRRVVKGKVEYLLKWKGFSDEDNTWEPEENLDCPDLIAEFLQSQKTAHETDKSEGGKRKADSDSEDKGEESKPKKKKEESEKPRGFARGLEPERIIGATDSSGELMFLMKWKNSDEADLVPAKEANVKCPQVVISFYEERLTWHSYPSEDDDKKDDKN
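HP1-beta protein (50 nM final) preincubated 30 min at room temperature with biotinylated H3(1-18)K9me3 peptide (50 nM) in PBS pH 7.4, 0.01% Tween-20, then compound added for 30 min. AlphaScreen streptavidin donor/nickel chelate acceptor beads (10 ug/mL final), 30 min dark, luminescence read.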
JMJD2A Tudor inh – inhibitors of human JMJD2A Tudor domain; Potency, µM (titrated, usually from 114 µM), without a hit: top-dose activity change, negative = inhibition, hits mostly inhibitors; AlphaScreen JMJD2A-Tudor / H3K4me3 peptide binding; actives 4.4% (n = 390,000); further: on the % scale 0 is the no-effect control and ±100 the full control effect; nearly all actives have a fitted effect of over 50% in size
BAZ2B block – inhibitors of human BAZ2B bromodomain; Q9UIF8; AlphaScreen BAZ2B-H3K14Ac peptide displacement; Potency, µM (highest dose often 114 µM), without a hit: top-dose activity change, negative = inhibition, usual class: inhibitors; actives 4.4% (n = 360,000); AID 504333; further: on the % scale 0 is the no-effect control and ±100 the full control effect; nearly all actives have a fitted effect of over 60% in size
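AlphaScreen displacement: compounds (up to 110uM) incubated 30 min at room temperature with a preformed 50 nM BAZ2B/50 nM biotinylated H3K14Ac peptide complex in PBS pH 7.4 with Tween-20. Donor and acceptor beads at 10 ug/mL final added, 20 min light-protected before reading.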
Active calls of the source: *; ? = inconclusive; . = not tested or not shown; [ ] = another dose, or the depositor's remark. The call rests on the fitted dose curve; in most records, active means well fitted inhibition curve with a large enough effect; inconclusive means small, poorly fitted or top-dose-only effect; inactive means no such curve, though single readings can be large or run the other way. Potency means the concentration at half of the fitted maximal effect.

SMILES | L3MBTL1 block | G9a inh | HP1b chromo inh | JMJD2A Tudor inh | BAZ2B block
Cc1ccc(S(=O)(=O)c2nc(-c3ccccc3)oc2N2CCC(C(N)=O)CC2)cc1 | . | . | 5.9% | -19.9% | ?
COC(=O)c1sc(S(=O)(=O)NC(C)C(=O)O)c(C(=O)OC)c1C (configuration not stated) | 12.5% | ? | 34.4% | -1.4%[57.1 µM] | -16.3%
COc1ccc(N(CCC(=O)O)S(=O)(=O)c2ccc(C)cc2C)cc1 | 2.4% | -8.6%[0.0925 µM] | 17.2% | -8.6% | -11.2%
CN(C)CCCNc1c2c(nc3ccccc13)CCC2 | . | 39.8µM* | 37.7% | -27.9% | -4.4%
Cc1ccccc1OCCN1CCCC1 | . | . | ? | 20µM* | 50.1µM*
S=c1[nH]nc(CSc2nc3ccccc3s2)o1 | 2.1% | 1.58µM* | 2.7% | 44.7µM* | ?
CCc1ccc(CNC(=O)c2cnc3sc(N4CCCC4)nn3c2=O)cc1 | . | -0.5%[59 µM] | 29.8% | ? | -1.4%
Cc1cc(C(=O)CSc2cccc[n+]2[O-])c(C)n1-c1ccccc1 | -8.7%[11.4 µM] | ? | 15.8% | -25.0% | ?
COC(=O)c1ccc(NC(=O)CC(=O)Nc2ccc(C(=O)OC)cc2)cc1 | . | 10.1% | 30.4% | ? | 6.8%
S=C(Nc1cccc(Cl)c1)N(CCCN1CCCC1)Cc1cccn1Cc1ccc(Cl)cc1 | . | 35.5µM* | -18.3% | 31.6µM* | ?
COc1ccc(-n2c(SCC(N)=O)nnc2-c2cccnc2)cc1 | -4.3% | 12.1%[59 µM] | 28.0% | -33.1% | -4.2%
COc1ccc(-n2c(C)cc(C(=O)CCl)c2C)cc1 | . | 56.2µM* | 0.3% | ? | 44.7µM*
CCc1ccc(NC(=O)c2cccc(C(=O)Nc3ccc(CC)cc3)n2)cc1 | . | . | 29.6% | -6.9% | 3.7%
CN(C)CCCn1cc(C2=C(c3c[nH]c4ccccc34)C(=O)NC2=O)c2ccccc21 | . | 14.1µM* | . | . | .
COc1ccc(CCNC(=O)CCn2c(=O)c3ccccc3n(Cc3ccccc3C)c2=O)cc1OC | . | -8.4%[59 µM] | 34.0% | 1.4% | ?
COc1cc(NC(=O)CSc2nncn2C)c(C)cc1[N+](=O)[O-] | 2.6% | 8.7% | 25.7% | -9.7% | -4.1%
CSc1nn(Cc2ccc(F)cc2)c(N)c1S(=O)(=O)c1ccc(Cl)cc1 | . | -15.5%[59 µM] | 20.0% | -12.3% | -5.1%
Cc1sc2ncnc(N(C)Cc3cccs3)c2c1C | . | 43.6%[59 µM] | 143.0% | 52.3% | 43.2%
COc1ccc(N2CCN(C(=O)c3oc4ccccc4c3NC(=O)Cc3ccc(OC)c(OC)c3)CC2)cc1 | . | 28.2µM* | 4.4% | ? | ?
COc1ccccc1NC(=O)c1cc2c([nH]c1=O)CC(C)(C)CC2=O | . | 8.8%[59 µM] | 10.5% | -12.6% | 3.5%
Cc1ccc2nc(C3CCN(C(=O)c4ccco4)CC3)[nH]c2c1 | -2.2% | 56.2µM* | 51.1% | ? | ?
CN(CC(=O)NCCc1ccccc1)S(=O)(=O)c1ccc(Br)s1 | . | 15.7% | 27.2% | -6.7% | 0.5%
CSC1=NC(C)(C)C=C(/C=C/c2c(Cl)cccc2Cl)N1 | 17.8% | 39.8µM* | 36.6% | -13.7% | -29.8%
O=C(CNC(=O)C12CC3CC(CC(C3)C1)C2)N/N=C\c1ccco1 | . | 30.3% | 41.1% | 8.8% | -8.9%
CC(C)CCNC(=O)NC(=O)CSc1nnc2ccccn12 | -3.6% | 4.7%[59 µM] | 17.5% | 3.3% | 15.2%
SMILES | L3MBTL1 block | G9a inh | HP1b chromo inh | JMJD2A Tudor inh | BAZ2B block
CCCCOC(=O)n1c(=O)oc2ccccc21 | . | 6.6%[59 µM] | 28.5% | 0.4% | 9.5%
O=C(CN1CCN(S(=O)(=O)c2cc(Cl)ccc2Cl)CC1)Nc1ccc2c(c1)OCCO2 | -9.4% | 20µM* | 19.5% | -18.3% | -5.5%
COc1ccc(-n2c(=O)c3c4c(sc3n(Cc3cc(=O)n5c(C)cccc5n3)c2=O)CCC4)c(OC)c1 | . | 0.8%[59 µM] | 30.6% | -9.6% | -3.8%
O=C(O)CCCN1C(=O)C(=O)/C(=C(/O)c2ccc(Cl)cc2)C1c1ccccc1 (configuration not stated) | 6.9% | ? | 30.3% | ? | -2.7%
Cn1cc(C2=C(c3cn(CCCSC(=N)N)c4ccccc34)C(=O)NC2=O)c2ccccc21 | . | 7.94µM* | . | . | .
COc1ccc(C2C(C#N)=C(N)Oc3c2sc2nc(C)cc(C)c32)cc1 (configuration not stated) | . | 11.2µM* | 17.1% | -17.6% | -35.7%
CCc1nnc(NC(=O)CSc2nc3ccccc3s2)s1 | 1.4% | ? | 32.5% | -6.9% | 8.9%
N#CCCn1c(=O)c(-c2ccc(Cl)cc2)nc2cnc(N3CCOCC3)nc21 | . | -1.6%[0.501 µM] | . | . | .
CC1(C)O[C@H]2OC([C@H](O)CON3C(=O)c4ccccc4C3=O)[C@H](O)[C@H]2O1 (some centres not stated) | -0.5% | 44.7µM* | 18.0% | -33.1% | -31.4%
O=C(N/N=C/c1sc(=O)n(Cc2ccc(Br)cc2)c1Cl)c1ccco1 | . | 21.2%[0.0925 µM] | 12.9% | ? | 89.1µM*
CCOC(=O)c1oc2c(C)c(O)ccc2c(=O)c1-c1nncn1-c1ccccc1 | 6.5% | 24.3%[59 µM] | 17.0% | -8.9% | -6.1%
Cc1ccc(N=N/C(=C\O)C(=O)c2ccncc2)cc1 | . | ? | -29.5% | ? | 44.7µM*
O=C(COC(=O)c1cc(Br)ccc1O)NNC(=O)c1ccc(Cl)cc1 | 8.5% | 44.7µM* | 28.8% | -7.6% | 5.6%
CCn1c(=O)c(C(=O)CN2CCN(S(=O)(=O)c3ccccc3)CC2)c(N)n(Cc2ccccc2)c1=O | 6.6% | -7.1% | 2.0% | ? | -12.6%
CCOc1ccccc1NS(=O)(=O)c1c(C(=O)OC)sc2cccc(F)c12 | . | 15.2%[59 µM] | 24.9% | -13.0% | -15.6%
CN(C)S(=O)(=O)c1cccc(NC(=O)COC(=O)/C=C/c2ccc(Br)o2)c1 | -15.1% | 44.7µM* | ? | -14.0%[11.4 µM] | -33.3%
COc1cc(/C=N/NC(=O)c2ccoc2C)ccc1O | 9.3% | 50.1µM* | 24.1% | 3.0% | 8.2%
CCS(=O)(=O)NC(C)C(c1cccs1)N1CCN(c2ccc(OC)cc2)CC1 (configuration not stated) | . | 14.1µM* | -16.6% | -30.6% | .
COc1ccc(CCNc2nc(-c3ccc(F)cc3)c(CC(=O)O)s2)cc1OC | . | 7.08µM* | ? | -27.9% | -29.5%
CCOc1cc(/C=N/Nc2ccccc2Cl)ccc1OCC(=O)O | ? | 10µM* | ? | -25.7% | ?
O=C(COC(=O)/C=C/c1ccco1)NCc1ccccc1 | -7.7% | ? | 45.2% | -18.2% | -36.4%
CC(=O)Nc1ccc(S(=O)(=O)N2CCN(CC3CC4C=CC3C4)CC2)cc1 (configuration not stated) | -23.0% | 28.2µM* | ? | 6.31µM* | 35.5µM*
Cc1ccc(CN2CCSc3ccc(C(=O)NCc4cccnc4)cc32)cc1 | -1.5% | ? | -4.7% | 39.8µM* | ?
